About 1,700 (0.52%) of roughly 330,000 compounds were called active. Entries that show only a call come without a potency. Calls follow the shape of the dose curve; as a rule, active = well fitted inhibition curve with a large enough effect; inconclusive = small, poorly fitted or top-dose-only effect; inactive = no such curve, though single readings can be large or run the other way. Many of the other results were omitted from the sample, so actives are more common in it than they were.
molecular target: Beta-lactamase (Escherichia coli (strain K12)) (UniProt P00811); test: qHTS Inhibitors of AmpC Beta-Lactamase (assay without detergent); settings: AmpC nitrocefin hydrolysis, absorbance 480 nm, 0.0001% Triton; series mostly up to 57.1 µM; also: nearly all actives have a fitted effect of over 20% in size
Sequence (P00811 whole entry, looked up): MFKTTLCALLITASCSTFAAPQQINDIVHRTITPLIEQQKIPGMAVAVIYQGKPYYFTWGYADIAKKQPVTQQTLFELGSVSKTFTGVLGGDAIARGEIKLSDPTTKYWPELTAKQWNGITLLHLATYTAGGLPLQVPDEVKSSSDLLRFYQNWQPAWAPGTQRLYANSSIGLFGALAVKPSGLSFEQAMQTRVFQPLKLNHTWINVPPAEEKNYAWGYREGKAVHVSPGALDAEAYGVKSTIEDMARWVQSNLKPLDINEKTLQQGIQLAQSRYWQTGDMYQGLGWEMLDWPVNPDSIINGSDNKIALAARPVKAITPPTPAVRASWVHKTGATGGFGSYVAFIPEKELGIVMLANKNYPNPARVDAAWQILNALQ
Description: NIH Molecular Libraries Probe Production Network [MLPCN] NIH Chemical Genomics Center [NCGC] Assay Provider: Professor Brian Shoichet, UCSF Assay Overview: This aggregation profiling approach exploits the sensitivity of aggregate formation to detergent. Inhibition of b-lactamase is measured in the presence and absence of 0.01% Triton X-100. This particular assay had the prescence of 0.01% Triton X-100. See Pubchem assay "Promiscuous and Specific Inhibitors of AmpC Beta-Lactamase (assay without detergent)" for related screen. Compounds that inhibit only in the absence of detergent are considered likely promiscuous aggregators. A screen of 1,030 compounds was performed in Brian Shoichet's lab in 96-well format. AmpC activity was measured by following the absorbance at 480 nm. Nitrocefin is a chromogenic substrate: while nitrocefin is yellow (lmax 390 nm), the product of its hydrolysis is red (lmax 486 nm, 17,000 M-1). AmpC beta lactamase was provided by Shoichet Lab, UCSF.
Buffer: 20 mM phosphate buffer, pH 7.0 Triton X-100: No Detergent screen: 0.0001%, Detergent screen: 0.01%. Reagents/Controls: Buffer in columns 3 and 4 as negative control (no enzyme). 5.3 nM AmpC in columns 1, 2, 5-48. Titration of UCSF compound 9 control (from 10 mM, then 1:2) pin-transferred to column 2. Column 1 is neutral (100% activity). Assay Steps: Six uL of reagents were dispensed to 1536-well Greiner black clear bottom plates. Compounds and controls (23 nL) were transferred via Kalypsys PinTool. The plates were incubated for 15 min at room temperature, and then 2 uL of 800 uM solution of nitrocefin was added to start the reaction. The plates were immediately transferred to and read every 20 seconds for 4 min on ViewLux (Perkin-Elmer) High-throughput CCD imager using 480 nm absorbance protocol. During dispense, reagent bottles were kept submerged into 4 deg C water bath. Keywords: NIH Roadmap, MLSCN, MLI, MLSMR, qHTS, NCGC, AmpC Beta-Lactamase, Aggregation
Potency is read from the fitted curve at half-maximal effect.

SMILES | Potency
Cc1cccc(C(=O)OCC(=O)Nc2sc3c(c2C#N)CCC3)c1 | inactive
CCOC(=O)N1CCN(C(=O)CSc2nnc(-c3c[nH]c4ccccc34)n2CCOC)CC1 | inactive
CC(=O)c1c(C)c[nH]c1C | inactive
CCOC(=O)Cn1c2c(c(-c3ccccc3OC)cc1=O)CCCC2 | inactive
COc1ccc(C(=O)NCC2CCCN2S(=O)(=O)c2cccs2)cc1OC (stereo unspecified) | inactive
Cn1c(-c2ccc(F)cc2)cnc1SCC(=O)NCc1ccco1 | inactive
Cc1nc(N2CCCC2C(=O)O)c2oc3ccccc3c2n1 (stereo unspecified) | inactive
COC(=O)c1ccc(CSc2nnc(NC(C)C)s2)cc1 | inactive
CC(C)c1nc2sc3c(c2c(=O)n1N)CC(C)(C)OC3 | inactive
CC1CN(c2nc(-c3ccccc3)nnc2-c2ccccc2)CC(C)O1 (stereo unspecified) | inactive
Cc1cc(NC(=O)CSCc2ccccc2C)no1 | inactive
Cc1nn(Cc2ccc(Cl)c(Cl)c2)c(C)c1NC(=O)c1cc(C2CC2)on1 | 10 µM (active)
COc1ccc(NS(=O)(=O)c2cc(NC(=O)CC(=O)c3ccc([N+](=O)[O-])cc3)ccc2C)cc1 | 15.8 µM (active)
N/C(=N\S(=O)(=O)c1ccc(Cl)cc1)N1CCOCC1 | inactive
CC(=O)Nc1ccc(S(=O)(=O)Nc2ccc(-c3ccc4nnc(C)n4n3)cc2)cc1 | inactive
Cc1cc(=O)[nH]c(SCc2cc(Cl)ccc2OC(F)F)n1 | inactive
O=C(CCN1C(=O)C2C3CCC(C3)C2C1=O)Nc1ccc(Cl)cc1Cl (stereo unspecified) | inactive
CC(O)c1nc2c(c(=O)n(C)c(=O)n2C)n1C (stereo unspecified) | inactive
COc1ccc(C(=O)O)cc1S(=O)(=O)NCc1cccnc1 | inactive
COCCNC(=O)Cn1cc2c(n1)CCCCC2 | inactive
Cn1c(=NC(=O)c2ccc3c(c2)OCCO3)sc2cc(S(C)(=O)=O)ccc21 | inactive
Cc1cc2ccccc2n1CCNC(=O)COc1ccc2ccccc2c1 | 10 µM (active)
O=C(CSc1nnc2scc(-c3ccc(F)cc3)n12)NCc1ccco1 | inactive
O=C(CSc1nc2ccccc2c(=O)[nH]1)Nc1nc(-c2ccc(Br)cc2)cs1 | inactive
CCOc1ccc(N2C(=O)CN(c3cccc4ccccc34)C2=S)cc1 | 10 µM (active)
O=C(CSc1nnc2ccccn12)c1ccccc1 | 44.7 µM (active)

SMILES | Potency
Cc1ccc(NC2=C(Cl)C(=O)OC2OC(=O)c2ccccc2C)cc1 (stereo unspecified) | 3.98 µM (active)
CC(NC(=S)Nc1ccccc1)C(c1cccs1)N1CCOCC1 (stereo unspecified) | inactive
O=S(=O)(c1ccc(SCc2ccccc2)nc1)N1CCCCCC1 | inactive
Cc1nn(Cc2ccc(F)cc2)c(C)c1NC(=O)c1noc2c1CCc1ccccc1-2 | 11.2 µM (active)
COc1ccccc1N(CC(=O)Nc1ccc(C(F)(F)F)cc1)S(C)(=O)=O | inactive
Cc1ccc(C(C[N+](=O)[O-])c2c(C)cc3ccccn23)cc1 (stereo unspecified) | 22.4 µM (active)
CC(C)Cn1c(CN(Cc2ccccc2)Cc2ccccc2)nc2c1c(=O)n(C)c(=O)n2C | 3.55 µM (active)
N#CCC(=O)Nc1ccc(C(=O)OCC(=O)Nc2sc3c(c2C#N)CCCC3)cc1 | 14.1 µM (active)
O=C(CN(c1cccc(Cl)c1)S(=O)(=O)c1ccccc1)NN=C1CCCC1 | inactive
CC(C)CN(C(=O)COC(=O)c1ccc2ccccc2c1)c1c(N)n(Cc2ccccc2)c(=O)[nH]c1=O | inactive
Cc1nc(SCC(=O)N2CCc3ccccc3C2)c2c(C)c(C)sc2n1 | 0.158 µM (active)
Cc1cc(NC(=O)COn2nnc3ccccc32)no1 | inactive
CC(=O)Nc1cccc(C(=O)OCC(=O)Nc2nnc(-c3ccccc3)o2)c1 | inactive
COc1ccc(-n2nnnc2SCC(=O)c2ccc(OC)c(OC)c2)cc1 | inactive
COc1ccccc1C(=O)NCC(=O)OCC(=O)Nc1nnc(-c2ccccc2)o1 | inactive
Cn1cccc1Cc1nnc(SCC(=O)NCc2ccc3c(c2)OCO3)n1CCc1ccccc1 | inactive
CCCCn1c(N)c(N(CCOC)C(=O)COc2c(C)cccc2C)c(=O)[nH]c1=O | inactive
N#Cc1c(NC(=O)CCCl)sc2c1CCCCC2 | inactive
C=C(C)Cn1c(N2CCN(CC)CC2)nc2c1c(=O)[nH]c(=O)n2C | inactive
Cc1ccccc1C(=O)Nc1ccccc1NC(=O)c1ccccc1C | inactive
Oc1c(CN2CCCC2)cc(COCc2ccccc2)c2cccnc12 | inactive
Cc1nn(CC(=O)NCC2CCCO2)c(=O)c2cc3ccccc3n12 (stereo unspecified) | inactive
COc1ccc(NC(=O)C(=O)NCC(c2ccco2)N2CCc3ccccc3C2)cc1 (stereo unspecified) | 28.2 µM (active)
Cc1nn(Cc2ccc(F)cc2)c(C)c1NC(=O)c1cccnc1Cl | inactive
CC/C(C)=N/Nc1nc2sc3c(c2c(=O)[nH]1)CC(C)(C)OC3 | 1.12 µM (active)
Cc1ccc(S(=O)(=O)N(Cc2ccccc2)c2ccccn2)cc1[N+](=O)[O-] | inactive

SMILES | Potency
Nn1c(SCC(=O)NC(=O)NC2CCCC2)nnc1-c1ccccc1F | inactive
O=C(c1cc2cc(Br)cc(Br)c2oc1=O)N1CCOCC1 | inactive
O=C(CSC(=S)N1CCOCC1)c1ccccc1 | inactive
O=C(NC1CC1)C1=C[C@H](c2c[nH]c3ccccc23)C[C@H](OCc2ccc(CO)cc2)O1 | inactive
CCCOC(=O)c1[nH]c2c(c1C)C(=O)CC(c1cccs1)C2 (stereo unspecified) | inactive
Cc1cc2ccccn2c1C(=O)c1cccc(F)c1 | inactive
Cc1ccc(C)c(NC(=O)CSc2nnc(Cc3cccn3C)n2-c2ccc(F)cc2)c1 | inactive
CC(C)C(=O)Nc1nnc(Sc2ccc(N(C)C)cc2)s1 | inactive
CCNC(=O)NC(=O)C(C)OC(=O)C1CCN(S(=O)(=O)c2ccccc2F)CC1 (stereo unspecified) | inactive
Cn1c(=O)c2c(SCC(=O)N3CCOCC3)nc(C3CC3)nc2n(C)c1=O | 10 µM (active)
Cc1ccc(NS(=O)(=O)c2ccc(C(C)(C)C)cc2)cn1 | inactive
CSc1ccc(S(=O)(=O)Nc2cccc(F)c2)cc1 | 0.251 µM (active)
Cc1csc(=O)n1CC(=O)OCC(=O)N(CC(C)C)c1c(N)n(Cc2ccccc2)c(=O)[nH]c1=O | inactive
CCc1ccc(CN(C)C(C)C(=O)Nc2ccc(S(=O)(=O)N3CCCC3)cc2)cc1 (stereo unspecified) | inactive
O=C(O)CN1c2cccc3cccc(c23)S1(=O)=O | inactive
CCc1ccc(C(=O)NN=C2CCCCCC2)s1 | inactive
COc1cccc(/C=N/NC(=O)CNC(=O)c2ccc(S(=O)(=O)N3CCOCC3)cc2)c1OC | inactive
CCC1Oc2ccccc2N(CC(=O)NCCCN2CCN(CC)CC2)C1=O (stereo unspecified) | inactive
O=C(NCc1ccccc1Cl)C(=O)NCC1CCCN1S(=O)(=O)c1cccs1 (stereo unspecified) | inactive
Cn1c2cc(B(O)O)sc2c2cnn(Cc3ccccc3F)c(=O)c21 | 2.82 µM (active)
COc1ccc(-n2c(SCC(=O)NCc3cccs3)nnc2-c2ccoc2C)cc1 | inactive
CCCNS(=O)(=O)c1ccc(CCC(=O)N2CCCC2)cc1 | inactive
Cc1cc(=O)oc(C)c1C(=O)Nc1cnc2ccccc2c1 | inactive
COc1cccc2c1OCC1COc3c(c(=O)n(C)c(=O)n3C)C21 (stereo unspecified) | inactive
O=S(=O)(NCc1ccco1)c1cnc(Cl)c(Cl)c1 | inactive
O=C(O)C1CCCN(S(=O)(=O)c2cccc3cccnc23)C1 (stereo unspecified) | inactive

SMILES | Potency
CCSc1nc2sc3c(c2c(=O)[nH]1)CC(C)(C)OC3 | inactive
CC(C)c1ccc(Nc2nnc(SCC(=O)c3nnc(-c4ccccc4)o3)s2)cc1 | 25.1 µM (active)
CCN(CC(=O)Nc1ccc(Cl)c(S(=O)(=O)N(C)C)c1)Cc1nc2ccccc2c(=O)[nH]1 | inactive
Cn1c(=O)c2c(nc(NCCNC(=O)c3ccco3)n2Cc2ccccc2F)n(C)c1=O | inactive
CCOC(=O)c1cccc(NC(=O)CN(c2ccc(C)cc2)S(=O)(=O)c2c(C)noc2C)c1 | inactive
O=C(COC(=O)c1ccccc1SCC(=O)NC1CCCCC1)NC1CCCCC1 | inactive
CCn1c(SCCC(C)C)nnc1-c1c[nH]c2ccccc12 | inactive
C=CS(=O)c1sc(Cl)c(N2CCOCC2)c1[N+](=O)[O-] (stereo unspecified) | inactive
CC(C)n1c(=O)c(C=Nc2ccc(Br)cc2)c(O)n(Cc2ccco2)c1=O | 14.1 µM (active)
Cc1c(Cl)cccc1NC(=O)CC1SC(=NCC2CCCO2)NC1=O (stereo unspecified) | inactive
O=C1CCC(=O)N(c2ccccc2)N1 | inactive
O=C(c1cccnc1)N(c1cc2sc(=O)oc2c2ccccc12)S(=O)(=O)c1ccccc1 | inactive
O=C(NCC(c1ccco1)N1CCc2ccccc21)c1cccc(F)c1 (stereo unspecified) | inactive
c1nc(COc2nsnc2N2CCOCC2)cs1 | inactive
CC(=O)NCc1ccc(-c2csc(NC(=O)CCCc3nc4ccccc4c(=O)[nH]3)n2)cc1 | inactive
O=c1cc(O)nc(SCc2ccccc2Cl)[nH]1 | 3.16 µM (active)
CCn1nnc(NC(=O)c2c(OC)cccc2OC)n1 | inactive
CSCC[C@H](NC(=O)N1CCn2c1nc1ccccc12)C(=O)NCc1ccc2c(c1)OCO2 | inactive
O=C(COC(=O)/C=C/c1cccs1)NC1CCCCC1 | inactive
CCOCCCNC(=O)c1ccc(CS(=O)(=O)c2cccc(C(F)(F)F)c2)o1 | inactive
COc1ccc(-n2c(SCC(=O)NCc3ccco3)nnc2-c2c[nH]c3ccccc23)cc1 | 3.55 µM (active)
O=C(CSc1nc(O)c(Cc2ccccc2)c(=O)[nH]1)Nc1nc2c(s1)CCCC2 | inactive
COC(=O)c1ccc(COc2ccc(C#N)cc2)o1 | inactive
